The panel holds about 79,000 compounds, 15% with a hit somewhere; the sample as a whole holds those more often. A number with no mark means an inactive call. Active and inactive are the calls of the source. No stated cut-off is given here; in the data, active means growth inhibition above about 70%; inactive means the rest.

Test [1] is described as follows: NCI Yeast Anticancer Drug Screen. Data for the rad50 strain (AID 155).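 Further: 0% = growth of vehicle-only cultures of the same strain.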 To be noted: S. cerevisiae rad50 strain growth inhibition; at 50.0 µM; active compounds read high. The essentials: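 Vehicle-treated cultures provide the reference for the growth inhibition reported for compound-exposed, repair-deficient yeast.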
Test [2] can be described thus: NCI Yeast Anticancer Drug Screen. Data for the mec2-1 strain (AID 157). The settings on record: S. cerevisiae mec2-1 strain, at 50.0 µM, active compounds read high. The essentials: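 mec2-1 yeast strain, carrying an alteration in DNA damage repair or cell cycle control, was exposed to compounds; growth inhibition was measured relative to vehicle-treated controls.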
The nature of test [3]: NCI Yeast Anticancer Drug Screen. Data for the sgs1 mgt1 strain (AID 161).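 Further: 0% = growth of cultures given vehicle only.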 To be noted: S. cerevisiae sgs1 mgt1 strain, at 50.0 µM, active compounds read high. A digest of the protocol: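 Percent growth inhibition was derived by comparing compound-exposed mutant yeast with vehicle-exposed cultures. The strain carries alterations in DNA damage repair.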
Test [4] in a line: NCI Yeast Anticancer Drug Screen. Data for the cln2 rad14 strain (AID 165).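 Further: 0% = growth equal to vehicle treated cultures.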 The settings on record: S. cerevisiae cln2 rad14 strain, at 50.0 µM, active compounds read high. A digest of the protocol:
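Yeast carrying cln2 and rad14 alterations (cell cycle control and DNA damage repair) were exposed to compounds. Growth inhibition was measured against vehicle-treated controls.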

The nature of test [5]: NCI Yeast Anticancer Drug Screen. Data for the bub3 strain (AID 167). The settings on record: S. cerevisiae bub3 mutant strain, at 50.0 µM, active compounds read high. A digest of the protocol: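 Mutant yeast screening strain plus compound; vehicle-treated cultures serve as the 0% inhibition reference.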
The nature of test [6]: NCI Yeast Anticancer Drug Screen. Data for the mlh1 rad18 strain (AID 175). The settings on record: S. cerevisiae mlh1 rad18 strain growth inhibition; at 50.0 µM; active compounds read high. The essentials:
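Growth inhibition of the yeast strain was measured after compound exposure and expressed relative to vehicle-treated controls. The strain carries defined defects in DNA damage repair.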

As for `CC(=O)Oc1c(C)n(C(C)=O)c2cc(Cl)ccc12`, the growth inhibition in test [1] was 1.35%; in test [2] it was -5.55%; in test [3], 15.3%; in test [4] it was -45%; in test [5] it was 6.15%; in test [6], -8.3%.
Regarding `[N-]=[N+]=Nc1nc2c(N)ncnc2n1C1OC(CO)C(O)C1O` (configuration not stated), the growth inhibition is 23.4% in test [1]; 16.4% in test [2]; 6.15% in test [3]; -22.8% in test [4]; -1.35% in test [5]; 20.9% in test [6].
On to `COc1cc(/C=C/C(=O)c2sc(-n3nc(-c4ccccc4)cc3-c3ccccc3)nc2C)ccc1O`, for which the growth inhibition in test [1] was 6%; in test [2], -13.6%; in test [3] it was -34.4%; in test [4] it was 4.9%; in test [5] it was 26.4%; in test [6], -10%.
In the case of `O=c1[nH]c2cc([N+](=O)[O-])ccc2nc1/C(=N/Nc1ccccc1)C(O)c1ccc(Cl)cc1Cl` (configuration not stated), the growth inhibition was 41% in test [1]; 3.6% in test [2]; -11.6% in test [3]; -20.2% in test [4]; -7.3% in test [5]; 34.7% in test [6].
As for `COC(OC)c1cccc2c1C(=O)CCC1(O)c3ccccc3C1C2` (configuration not stated), the growth inhibition is -8.55% in test [1]; -6.65% in test [2]; -38.9% in test [3]; -0.4% in test [4]; -30.1% in test [5]; -30.9% in test [6].
As to `CCOC(=O)N/N=C(\CC)NO`, the growth inhibition in test [1] is 2.45%; in test [2], 1.35%; in test [3], -7.7%; in test [4] it was -7%; in test [5], 12.8%; in test [6], 5.7%.
Turning to `CN1Cc2ccccc2C1`, the growth inhibition in test [1] is 0.75%; in test [2] it was -3.5%; in test [3] it was 1.7%; in test [4] it was 10.4%; in test [5] it was 17.4%; in test [6], 5.55%.
Take `CC1(C)CNC(=O)C2(C=NC(C)(C)CNC(=O)C3(C=N1)CCCO3)CCCO2` (configuration not stated): the growth inhibition was -10.2% in test [1]; -5.6% in test [2]; -36.2% in test [3]; -8.55% in test [4]; -17.6% in test [5]; -11.2% in test [6].
Consider `CCCS(=O)(=O)CCC(=O)c1cccs1`, for which the growth inhibition in test [1] is -0.05%; in test [2] it was -12.1%; in test [3], -8.4%; in test [4], -19%; in test [5], -1.85%; in test [6] it was 5.95%.
As for `CC(=O)OCC1OC(n2cc(F)c(=O)[nH]c2=O)C(NC(=O)N(CCCl)N=O)C(OC(C)=O)C1OC(C)=O` (configuration not stated), the growth inhibition in test [1] is 2.4%; in test [2], -13.9%; in test [3], 12.8%; in test [4], 10.8%; in test [5], 0.9%; in test [6], -5.85%.
With `O=C1NC(=O)C(CCI)N1` (configuration not stated), the growth inhibition is 11.2% in test [1]; 0.15% in test [2]; 23.1% in test [3]; 16.9% in test [4]; -15.2% in test [5]; -12.7% in test [6].
As to `CCOC(=O)C(NC(=S)Cc1ccccc1)C(=O)OCC`, the growth inhibition in test [1] was 10.1%; in test [2], -2.85%; in test [3], -4.8%; in test [4], -5.7%; in test [5], 9.75%; in test [6], -0.35%.
`CC(C)(C)C(c1ccccc1)[N+](C)(C)C` (configuration not stated): the growth inhibition in test [1] is -22.2%; in test [2] it was -2%; in test [3], -2.05%; in test [4], 18.9%; in test [5], 15.2%; in test [6] it was 29.9%.
Turning to `O=C(O)C(CO)(c1ccccc1)c1ccccc1`, the growth inhibition was -3.2% in test [1]; -3.9% in test [2]; -8.25% in test [3]; -1.65% in test [4]; -1.55% in test [5]; -0.15% in test [6].
For the molecule `C=CC(Br)(CBr)CCC(Cl)C(C)C` (configuration not stated), the growth inhibition in test [1] was 86.2% (active); in test [2] it was 90.7% (active); in test [3] it was 90.8% (active); in test [4] it was 91.7% (active); in test [5], 90.3% (active); in test [6] it was 90.5% (active).
On to `O=C1C2=Cc3ccccc3OC2(O)Oc2ccccc21` (configuration not stated), for which the growth inhibition in test [1] is 8.1%; in test [2], 6.4%; in test [3] it was -3.35%; in test [4], 3.35%; in test [5], 1.8%; in test [6] it was -73.2%.
With `O=C(N/N=C/c1cccc(C(F)(F)F)c1)c1ccncc1`, the growth inhibition in test [1] was 12.8%; in test [2] it was 6.7%; in test [3], 11.1%; in test [4] it was -15.7%; in test [5], 8.05%; in test [6] it was 5.85%.
On to `CN(CN(C)/N=C/c1cccc([N+](=O)[O-])c1)/N=C\c1cccc([N+](=O)[O-])c1`, for which the growth inhibition in test [1] is -0.05%; in test [2] it was -11.6%; in test [3], -2.9%; in test [4], -40.9%; in test [5], 4.95%; in test [6], -14.3%.
Take `Cc1cc2c(=O)c3ccccc3oc2c(C(=O)O)c1C`: the growth inhibition in test [1] was -6.75%; in test [2] it was -6.25%; in test [3], -50.6%; in test [4], 12%; in test [5], -1.9%; in test [6], -4.15%.
For `O=C1NC(N2CCCC(CO)C2)=N/C1=C\c1cccs1` (configuration not stated), the growth inhibition in test [1] was 8.1%; in test [2] it was -6.8%; in test [3], -3.4%; in test [4] it was 3.25%; in test [5], -14.4%; in test [6], -39.7%.
Consider `Cc1ccc2nc(-c3ccc(CSC(=N)N)cc3)oc(=O)c2c1`, for which the growth inhibition was 40.2% in test [1]; 43.5% in test [2]; 45.6% in test [3]; 20.9% in test [4]; 19.1% in test [5]; 42% in test [6].
As for `CCCCCCCCCCCCCC(=O)OCC(CCS(=O)(=O)O[C@H]1CC[C@@]2(C)C(=CC[C@@H]3C2CC[C@]2(C)C(=O)CCC32)C1)OC(=O)CCCCCCCCCCCCC` (some centres not stated), the growth inhibition was -32.8% in test [1]; -30.9% in test [2]; -15.3% in test [3]; -26.6% in test [4]; -22.2% in test [5]; -23.6% in test [6].

These data come from PubChem BioAssay (NCI).
